Our source for the inhibition values is ChEMBL document CHEMBL4808148, “HDAC6 screening dataset using tau-based substrate in an enzymatic assay yields selective inhibitors and activators” (2021).

The structures appear in SMILES notation. The whole screen tested about 5,600 compounds, of which about 390 (7%) showed an effect of 50% or more. The sample holds strong results, similar compounds and a random draw of the others, so the mix is not that of the screen.

The target in the test is T1, Protein deacetylase HDAC6 (Homo sapiens) (UniProt Q9UBN7).
T1 sequence (whole entry): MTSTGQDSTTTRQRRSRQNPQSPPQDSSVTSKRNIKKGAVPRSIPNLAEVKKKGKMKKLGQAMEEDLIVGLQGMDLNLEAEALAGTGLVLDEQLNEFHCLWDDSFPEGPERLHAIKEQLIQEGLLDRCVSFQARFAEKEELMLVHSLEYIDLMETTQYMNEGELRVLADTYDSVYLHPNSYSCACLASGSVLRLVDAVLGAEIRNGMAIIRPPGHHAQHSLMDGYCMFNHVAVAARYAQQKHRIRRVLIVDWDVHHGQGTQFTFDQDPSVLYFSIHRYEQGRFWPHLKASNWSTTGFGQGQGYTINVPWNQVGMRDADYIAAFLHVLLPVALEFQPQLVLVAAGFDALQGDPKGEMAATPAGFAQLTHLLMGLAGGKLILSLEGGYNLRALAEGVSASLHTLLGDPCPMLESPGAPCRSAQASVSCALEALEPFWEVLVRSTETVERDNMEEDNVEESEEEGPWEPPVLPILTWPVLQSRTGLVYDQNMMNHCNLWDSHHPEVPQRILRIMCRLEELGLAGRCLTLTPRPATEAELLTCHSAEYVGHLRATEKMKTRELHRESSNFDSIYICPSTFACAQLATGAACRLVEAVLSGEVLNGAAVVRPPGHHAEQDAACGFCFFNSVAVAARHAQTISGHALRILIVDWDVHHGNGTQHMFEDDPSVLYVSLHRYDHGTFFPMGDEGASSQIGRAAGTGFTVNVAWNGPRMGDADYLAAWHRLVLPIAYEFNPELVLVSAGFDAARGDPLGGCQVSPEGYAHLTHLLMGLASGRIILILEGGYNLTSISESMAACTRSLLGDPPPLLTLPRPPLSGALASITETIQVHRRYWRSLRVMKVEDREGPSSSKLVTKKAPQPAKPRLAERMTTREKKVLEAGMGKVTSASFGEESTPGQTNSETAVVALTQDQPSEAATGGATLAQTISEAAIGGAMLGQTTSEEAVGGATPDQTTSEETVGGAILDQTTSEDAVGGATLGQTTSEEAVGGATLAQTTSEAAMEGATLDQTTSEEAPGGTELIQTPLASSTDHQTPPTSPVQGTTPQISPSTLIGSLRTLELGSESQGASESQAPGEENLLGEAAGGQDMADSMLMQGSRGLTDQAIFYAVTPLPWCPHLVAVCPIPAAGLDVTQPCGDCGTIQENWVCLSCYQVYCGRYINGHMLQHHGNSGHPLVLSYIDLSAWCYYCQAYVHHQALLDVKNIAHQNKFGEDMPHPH
The following applies: at 10 µM.
As a reminder, the inhibition is the relative decrease from the control value, in per cent. `COc1ccccc1OCC(O)CO` (configuration not stated): the inhibition came to -8.39%.
Next, `CCCCC1(COC(=O)CCC(=O)O)C(=O)N(c2ccccc2)N(c2ccccc2)C1=O`: 37.6%; `Nc1ncnc2c1ncn2[C@@H]1O[C@H](CO)C[C@H]1O`: -9.63%; `Cc1cc(NC(=O)Nc2ccc(N(C)C)cc2)c2cc(F)cc(F)c2n1`: 9.39%.
With `COc1cc2c(cc1OCCCN1CCCC1)N=C(N)C21CCC1`, the inhibition came out at -4.1%.
`O=S(=O)(N[C@H](CO)C(C(F)(F)F)C(F)(F)F)c1ccc(Cl)s1`: the inhibition came to 9.08%.
Regarding `CC(=O)OC[C@H]1O[C@@H](n2ccc(=O)[nH]c2=O)[C@H](OC(C)=O)[C@@H]1OC(C)=O`, the inhibition came out at 41.6%.
For the molecule `Cc1ccc(Nc2ncc3c(n2)N(C)C(=O)N(c2cc(NC(=O)c4cccc(C(F)(F)F)c4)ccc2C)C3)cn1`, the inhibition worked out at 2.43%.
Consider `Cc1cc(-c2ccc3c(c2)CC[C@H]3N2CC3(CCN(C(=O)Cc4cn5cc(C)sc5n4)CC3)C2)ncn1`, for which the inhibition was found to be 0.83%.
To `Cc1ccc(NC(=O)c2ccc(CN3CCN(C)CC3)cc2)cc1Nc1nc(-c2cccnc2)cs1` belongs 89.4%; to `Nc1sc2c(c1C(=O)c1ccc(Cl)cc1)CCCC2`, 31.2%; to `COc1cc(/C=C/c2ccc(O)cc2)cc(OC)c1`, 99%.
To `O=C(O)c1cc2ccccc2s1` belongs 36%; to `O=C(O)CCCCCCCCC(=O)O`, 0.61%; to `Cc1noc(NS(=O)(=O)c2cccc3c(N(C)C)cccc23)c1C`, 29.9%.
`COc1cc(Nc2nc3ccccc3nc2NS(=O)(=O)c2ccc(NC(=O)c3ccc(C)c(OC)c3)cc2)cc(OC)c1`: the inhibition was 17.4%.
Consider `CCCCCCCCCCCCCCCCCCCCCC(=O)O`, for which the inhibition is -9.27%.
Regarding `CCCCN1CC(O)C(O)C(O)C1CO` (configuration not stated), the inhibition is -6.7%.
Next, `CCN(CC)c1ccc(C(=C2C=CC(=[N+](CC)CC)C=C2)c2ccccc2)cc1`: 101%.
Consider `C1CCN2C[C@H]3C[C@H](CN4CCCC[C@@H]34)[C@H]2C1`, for which the inhibition amounted to 30.9%.
To `C#C[C@]1(OC(C)=O)CC[C@H]2[C@@H]3CCC4=C/C(=N/O)CC[C@@H]4[C@H]3CC[C@@]21CC` belongs 102%.
As for `Cn1ccc2cc(NC(=O)Nc3cccnc3)ccc21`, the inhibition was 88.1%.
As to `N#C[C@@H]1CCCN1C(=O)CNC12CC3CC(CC(O)(C3)C1)C2`, the inhibition is -7.44%.
Take `O=c1c(-c2ccc(O)cc2)coc2cc(O)ccc12`: the inhibition was 101%.
As to `CC(=O)O[C@]1(C(C)=O)CC[C@H]2[C@@H]3CCC4=CC(=O)CCC4=C3[C@@H](c3ccc(N(C)C)cc3)C[C@@]21C`, the inhibition was determined as 7.8%.
For the molecule `CSc1ccc2c(c1)C(N1CCN(C)CC1)Cc1ccccc1S2` (configuration not stated), the inhibition is 62.7%.
Next, `COc1ccc2[nH]c([S+]([O-])Cc3ncc(C)c(OC)c3C)nc2c1` (configuration not stated): 16.1%.
Next, `N=C(N)NCc1cccc(I)c1`: 13.7%.
In the case of `CC(C)=CCOc1ccc(/C=C/C(=O)c2ccc(OCC=C(C)C)cc2OCC(=O)O)cc1`, the inhibition is -0.94%.
For `C[C@@H](c1nc(-c2ccc(C#N)cc2)cs1)[C@](O)(Cn1cncn1)c1ccc(F)cc1F`, the inhibition is 13.6%.
Next, `COc1cc(C2Oc3ccc(C4Oc5cc(O)cc(O)c5C(=O)C4O)cc3OC2CO)ccc1O` (configuration not stated): -5.75%; `CC(C)CN(C[C@@H](O)[C@H](Cc1ccccc1)NC(=O)O[C@H]1CCOC1)S(=O)(=O)c1ccc(N)cc1`: 1.38%.
Turning to `N#CC1(c2ccc(NC(=O)c3cccnc3NCc3ccncc3)cc2)CCCC1`, the inhibition was determined as 51.4%.
To `Cc1cnc(-c2cnc(NCCNc3ccc(C#N)cn3)nc2-c2ccc(Cl)cc2Cl)[nH]1` belongs 3.11%; to `NC(=O)N/N=C/c1ccc([N+](=O)[O-])o1`, -5.79%; to `O=C(O)c1nc(=O)[nH]c(=O)[nH]1`, -2.71%.
As to `CNCc1ccc(C)c(NC(=O)c2ccc(Nc3nc(-c4ccccc4)c4ccccc4n3)cc2)c1`, the inhibition stood at -7.66%.
With `COc1ccc(CNC(=O)c2cc(-c3cncc(C)c3)ncc2-c2nccs2)nc1OC`, the inhibition was 8.47%.
To `C[C@]12CCC(=O)C=C1CC[C@@H]1[C@@H]2[C@@H](O)C[C@@]2(C)[C@H]1CC[C@]2(O)C(=O)CO` belongs 12%.
For the molecule `NC(C(=O)O)c1nnn[nH]1` (racemic), the inhibition was found to be 4.47%.
For `CC[N+](CC)(CC)CCC(O)(c1ccccc1)C1CCCCC1` (configuration not stated), the inhibition worked out at 43.5%.
Next, `Cn1c(NC[C@@H](N)Cc2ccccc2)nc(-c2ccncc2)c(-c2ccc3ccccc3c2)c1=O`: 0.59%; `C[N+](C)(C)NCCC(=O)[O-]`: 17.8%; `CCCCCCCCCCCCCC(=O)OC(C)C`: 30.5%.
Turning to `COC(=O)Nc1nc2cc(C(=O)c3ccc(F)cc3)ccc2[nH]1`, the inhibition was 1.02%.
Turning to `CC[C@H](CO)Nc1nc(NCc2ccc(-c3ccccn3)cc2)c2ncn(C(C)C)c2n1`, the inhibition amounted to 22.9%.
As to `Nc1ccc(-c2nc3ccc(-c4nc5ccc(N)cc5[nH]4)cc3[nH]2)cc1`, the inhibition was 61.9%.
As to `CC(C)(C)c1ccc(/C=C/C(=O)Nc2ccc3c(c2)OCCO3)cc1`, the inhibition was -7.4%.
For the molecule `Nc1ccc(O)c(C(=O)O)c1`, the inhibition stood at 0.62%.
To `CCCCCCCC/C=C\CCCCCCCC(=O)NCCc1ccc(O)c(O)c1` belongs 29.4%.
Take `CN1CCN(c2ccc(Nc3ncc4cc(C#N)c(=O)n(C5CCCC5)c4n3)cc2)CC1`: the inhibition was found to be -8.66%.
Turning to `NC(=O)[C@H]1CCS[C@@H]2C[C@]3(CCCN3C(=O)Cc3ccc(NC(=O)COc4ccc(Cl)cc4Cl)cc3)C(=O)N12`, the inhibition is 3.16%.
